Screening data deposited in PubChem by National Center for Advancing Translational Sciences (NCATS).
JMJD2A Tudor inh = JMJD2A Tudor domain (human) inhibition; AlphaScreen JMJD2A-Tudor / H3K4me3 peptide binding; Potency, µM (titrated, usually from 114 µM), most hits filed as inhibitors; 390,000 tested, 4.4% active; AID 504339; also: nearly all actives have a fitted effect of over 50% in size
CtBP-E1A inh = blocks the CtBP interaction with E1A. AlphaScreen GST-E1A/His-CtBP binding, 1536-well; stronger effect = lower value. activity change, % (concentration not given with the values). 340,000 tested, 0.49% active. AID 651724; in the data active = activity change below about -65%; inconclusive = mostly about -30% to -63%
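In 5 uL wells, 23 nL compound meets equimolar GST-E1A and His-CtBP (5X stock 125 nM each) for 2 h, 37 °C. Beads (5X, 50 ug/mL) then 1 h, 37 °C, dark.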
G9a block = blocks human histone lysine methyltransferase G9a. Q96KQ7. G9a H3K9 monomethylation, AlphaScreen, 2 h. Potency, µM (series often up to 102 µM), hits mostly inhibitors. 350,000 tested, 8.8% active. AID 504332; also: nearly all actives have a fitted effect of over 75% in size
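Methyltransferase reactions run at room temperature for 2 h (20 nM enzyme, 500 nM biotin-H3K9 peptide, 20 uM SAM) after a 15 min compound preincubation; product detected by AlphaScreen beads and anti-H3K9me1 antibody.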
HP1b binding inh = blocks HP1-beta chromodomain binding to methylated histone tails; P83916; AlphaScreen HP1-beta / biotin-H3K9me3 peptide binding; Potency, µM (doses to about 114 µM), hits mostly inhibitors; 390,000 tested, 0.56% active; also: nearly all actives have a fitted effect of over 70% in size
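AlphaScreen: HP1-beta (50 nM) preformed 30 min with biotin-H3(1-18)K9me3 peptide (50 nM) in PBS pH 7.4, 0.01% Tween-20. Compound added for 30 min at RT, then streptavidin donor/nickel chelate acceptor beads (10 ug/mL) for 30 min.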
Six1-Eya2 blk = inhibitors of human Six1/Eya2 interaction; Q15475+O00167; 360,000 tested, 0.56% active; AlphaScreen GST-Six1/His-Eya2 binding, biochemical; stronger effect = lower value; activity change, % (concentration not given with the values); in the data active = activity change below about -65%; inconclusive = mostly about -30% to -63%
Target sequence (O00167 whole entry, looked up): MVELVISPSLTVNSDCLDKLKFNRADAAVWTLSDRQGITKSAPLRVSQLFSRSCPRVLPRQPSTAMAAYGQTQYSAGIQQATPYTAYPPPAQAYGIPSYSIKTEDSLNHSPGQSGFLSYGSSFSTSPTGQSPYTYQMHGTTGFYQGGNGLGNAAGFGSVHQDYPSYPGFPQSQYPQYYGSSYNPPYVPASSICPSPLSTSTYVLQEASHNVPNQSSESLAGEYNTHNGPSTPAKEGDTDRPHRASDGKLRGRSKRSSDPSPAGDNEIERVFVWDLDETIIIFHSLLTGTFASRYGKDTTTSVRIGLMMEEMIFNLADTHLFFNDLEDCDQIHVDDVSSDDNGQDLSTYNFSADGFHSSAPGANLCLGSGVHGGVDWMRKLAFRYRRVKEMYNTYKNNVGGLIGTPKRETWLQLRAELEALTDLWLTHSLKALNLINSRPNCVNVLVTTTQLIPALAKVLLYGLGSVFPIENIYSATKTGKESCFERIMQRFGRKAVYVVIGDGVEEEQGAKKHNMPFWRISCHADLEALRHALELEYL
Target sequence (Q15475 whole entry, looked up): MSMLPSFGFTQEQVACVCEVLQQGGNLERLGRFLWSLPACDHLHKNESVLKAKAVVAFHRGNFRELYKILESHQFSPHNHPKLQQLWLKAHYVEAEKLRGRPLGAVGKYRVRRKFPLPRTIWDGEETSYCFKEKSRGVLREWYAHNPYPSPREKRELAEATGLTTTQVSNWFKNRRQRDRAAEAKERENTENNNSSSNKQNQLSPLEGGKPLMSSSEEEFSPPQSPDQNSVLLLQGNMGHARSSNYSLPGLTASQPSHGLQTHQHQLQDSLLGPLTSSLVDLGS
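AlphaScreen with GST-Six1 and His-Eya2 (5X mix: 250 nM and 500 nM), glutathione donor and nickel acceptor beads; buffer 50 mM Tris pH 8.0, 300 mM NaCl, 1 mM TCEP; 1 h at 37 C in the dark.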
BAZ2B inh = inhibitors of human BAZ2B bromodomain | Q9UIF8 | 360,000 tested, 4.4% active | Potency, µM (titrated, usually from 114 µM), hits mostly inhibitors | AlphaScreen BAZ2B-H3K14Ac peptide displacement; also: nearly all actives have a fitted effect of over 60% in size
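AlphaScreen displacement of biotin-H3(5-23)K14Ac peptide (50 nM final) from BAZ2B (50 nM final) in PBS pH 7.4, 0.01% Tween-20; complex preformed 30 min RT, then compounds (top 110 uM) 30 min RT, beads 20 min dark.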
A number is an active result; i = inactive; ? = inconclusive; nt = no result shown; [ ] = remark or other dose. The list is not random: actives were taken first. Their share in the collection is about 10%. Unless noted, calls follow the shape of the dose curve; as a rule, active = well fitted inhibition curve with a large enough effect; inconclusive = small, poorly fitted or top-dose-only effect; inactive = no such curve, though single readings can be large or run the other way.

SMILES	JMJD2A Tudor inh	CtBP-E1A inh	G9a block	HP1b binding inh	Six1-Eya2 blk	BAZ2B inh
COc1ccc(NC(=O)C2C3C=CC4(O3)C2C(=O)N(CCCN2CCCCC2)C4C(=O)NC2CCCC(C)C2C)cc1 (centres undefined)	i	i	45µM	i	i	i
O=C(NC(=S)Nc1ccccn1)c1ccc(-c2ccccc2)cc1	i	i	i	i	i	i
Cc1cccc(C)c1-n1nnnc1SCC(=O)N1CCNC1=O	i	i	44.7µM	i	i	i
N#Cc1c(NC(=O)CSc2n[nH]c(Cc3ccccc3)n2)oc(-c2ccccc2)c1-c1ccccc1	?	i	3.55µM	i	i	i
c1ccc(Cn2ncc3c(N4CCN(c5ccccc5)CC4)ncnc32)cc1	nt	i	nt	nt	i	nt
COc1ccccc1NNC(=O)c1cccnc1Oc1ccccc1	i	i	7.08µM	i	i	i
COc1ccccc1C(=O)NC(=S)Nc1ccc(N2CCCC2)cc1	?	i	45µM	?	i	i
CC(=O)Nc1nonc1-c1nnc(SCC(=O)Nc2ccc(C)cc2)n1-c1ccccc1	i	nt	i	i	nt	?
COCCCNC(=O)CN(CCc1ccccc1)S(=O)(=O)c1ccc(C)cc1	i	i	i	i	i	i
COC(=O)CSC1=C(C#N)C(=O)NC(c2ccccc2)S1 (centres undefined)	?	i	?	i	i	50.1µM
CSc1ccc(/C=N/n2c(C)nnc2C)cc1	i	i	?	i	i	i
CN(C)c1ccc(N/C=C/C(=O)c2ccccc2)cc1	?	?	5.6µM	i	i	?
CCOc1ccc(OCCC(=O)NNC(=O)c2cc(OC)c(OC)c(OC)c2)cc1	i	i	79µM	i	i	i
S=c1[nH]nc(C2CCCCC2)n1/N=C/c1ccc(Br)cc1	i	i	10µM	i	i	i
O=C(COC(=O)c1cncc(Br)c1)Nc1nnc(-c2ccccc2)o1	50.1µM	?	nt	i	i	nt
COC(=O)c1ccc2c(=O)n(Cc3ccc(C(=O)NCCCN4CCC(C)CC4)cc3)c(=S)[nH]c2c1	i	i	35µM	i	i	i
COc1cccc(/C=C/C(=O)OCC(=O)NCCNC(=O)COC(=O)/C=C/c2cccc(OC)c2)c1	i	i	i[12.7 µM]	i	i	i
CC(C)(C)c1ccccc1OCCCCCn1ccnc1	2.8µM	i	?	?	i	18µM
N=c1c2c(ccn1-c1ccccc1)Oc1ccc3ccccc3c1C2c1ccccc1 (centres undefined)	40µM	nt	nt	nt	nt	nt
Oc1ccc(CN2CCC(Cc3ccccc3)CC2)c2cccnc12	25.1µM	?	35.5µM	i	-72.6	20µM
C=CCN(C(=O)c1csnn1)C(C(=O)NC(C)(C)C)c1ccncc1 (centres undefined)	i	i	i	i	i	i
CC(=O)N1CCCc2cc(S(=O)(=O)N(C)CC(=O)Nc3ccc(F)c(Cl)c3)ccc21	i	nt	i	i	nt	i
Cc1ccc(N2CC(c3nc4ccccc4n3CCC3CCCCC3)CC2=O)cc1 (centres undefined)	i	nt	i	i	nt	i
Cc1cc2ccccc2cc1CN1CCCCC1	i	nt	i	i	i	i
CCOc1ccc(-c2nnc(SCC(=O)Nc3ccc(C)cc3C)o2)cc1	79µM	nt	i	i	nt	i
SMILES	JMJD2A Tudor inh	CtBP-E1A inh	G9a block	HP1b binding inh	Six1-Eya2 blk	BAZ2B inh
Cc1ccc(NC2=C(N3CCCCC3)C(=O)c3ccccc3C2=O)cc1	14µM	i	5.6µM	?	?	i
O=C(Oc1cccc(C(=O)N2CCOCC2)c1)c1ccc(Br)cc1	i	i	i	i	i	i
Cc1cccc2cc(/C=N/Nc3ccc(C(=O)O)cc3)c(Cl)nc12	?	i	nt	i	i	50µM
O=C1C2C3C=CC(C2C(=O)N1c1cccc(O)c1)C1C2C(=O)N(c4cccc(O)c4)C(=O)C2C31 (centres undefined)	i	nt	?	i	i	?
O=C(Nc1ccccc1Cl)Nc1ccccc1Cl	i	i	nt	i	i	i
C=C1C(O)[C@@H]2O[C@]3(CC[C@H](/C=C/C(C)[C@@H]4CC(C)=CC5(O[C@H](C[C@@](C)(O)CO)CCC5O)O4)O3)CC[C@H]2O[C@@H]1C(O)CC(C)[C@H]1OC2(CCCCO2)CCC1C (some centres undefined)	i	i	nt	i	i	nt
CSc1ccccc1NC(=O)CCc1ccccc1	i	i	i	i	i	i
O=[N+]([O-])c1cccc(C=Nc2cccc3ccccc23)c1O	?	i	nt	i	i	?
Cc1ccc(Nc2c(-c3ccco3)nc3ccccn23)cc1	?	i	40µM	i	i	?
CCC(C)NC(=O)C1CCN(C(=O)c2ccccc2)CC1 (centres undefined)	i	i	nt	i	i	i
O=C(OCC(=O)N1CCCC1=O)c1nc(Cl)c(Cl)c(Cl)c1Cl	?	i	nt	i	i	71µM
